# Among all 360,000 compounds or so, about 11,000 (3.1%) were called active. Entries that show only a call come without a potency. Inconclusive results (about 4%) are left out. This is one part of a sample in which actives are shown more often than they occur. Calls follow the shape of the dose curve; as a rule, active = well fitted inhibition curve with a large enough effect; inconclusive = small, poorly fitted or top-dose-only effect; inactive = no such curve, though single readings can be large or run the other way.
# Target: Schistosoma mansoni thioredoxin glutathione reductase (TGR) (UniProt Q962Y6)
# Assay: qHTS Assay for the Inhibitors of Schistosoma Mansoni Peroxiredoxins; also: nearly all actives have a fitted effect of over 60% in size
# Conditions: purified TGR, DTNB reduction, TNB absorbance 405 nm; series mostly up to 114 µM
# Summary of the method: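 TGR 20 nM + NADPH 100 uM (dispensed conc.), cpd preinc 15 min RT; start with NADPH (500 uM addition) then DTNB (15 mM addition). Kinetic TNB absorbance, 405 nm filter. Four-parameter Hill fit across titration.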
# Potency is read from the fitted curve at half-maximal effect.
row,Structure (SMILES),Potency
1,CC(C)(C)OC(=O)N1CCC(c2c(C(=O)NCCc3ccsc3)cnn2-c2ccc(F)cc2F)CC1,inactive
2,CC1=C(C(=O)OCc2ccc(C)cc2)C(c2c(Cl)cccc2Cl)CC(=O)N1 (centres undefined),inactive
3,Cc1ccc(C2=C/C(=C\c3cccnc3)C(=O)O2)cc1,inactive
4,COc1ccc(-c2noc(CSc3nc(C)cc(=O)[nH]3)n2)cc1OC,inactive
5,COC(=O)C(CC(=O)Nc1cc(C)ccc1C)Nc1ccccc1OC (centres undefined),inactive
6,Cc1ccc(N2C(=O)C3C4C=CC(CC4)C3C2=O)cc1Br (centres undefined),inactive
7,CCOC(=O)c1oc2c(CN3CCN(CCO)CC3)c(O)c(CC)cc2c(=O)c1-c1nc2ccccc2s1,inactive
8,Cc1ccc(Nc2c(-c3ccc(N(C)C)cc3)nc3nc[nH]n23)cc1,inactive
9,CCOc1ccc(S(=O)(=O)c2cn(Cc3ccc(OC)cc3)c3ccc(F)cc3c2=O)cc1,inactive
10,C=CCN1C=C2C(=O)C(C)(OC(=O)CCc3ccccc3)C(=O)C=C2C=C1c1ccc(C#N)cc1 (centres undefined),inactive
11,Cc1cc(NC(=O)COn2nnc3ccccc32)no1,inactive
12,CC(=O)c1ccc(OC(NC(=O)Cc2ccccc2)C(Cl)(Cl)Cl)cc1 (centres undefined),22.4 µM (active)
13,O=C(Cn1c(=O)n(-c2ccc(F)cc2)c(=O)c2sc3ccccc3c21)NC1CCCC1,inactive
14,CN1CCc2nc(SC(C(=O)O)c3ccccc3)c(C#N)c(-c3cccs3)c2C1 (centres undefined),39.8 µM (active)
15,Cc1ccccc1-n1c(=O)c2ccccc2n(Cc2ccc(F)cc2)c1=O,inactive
16,CCCNC(=S)N1CCC(NC(=O)c2ccc(OC)cc2)CC1,inactive
17,Cc1coc2c(O)cc3c(c12)OC1(N2CCCCC2)C(=O)NCCCC31 (centres undefined),17.8 µM (active)
18,CCOc1ccc(NC(=O)Cn2c(C)ccc(C#N)c2=O)cc1,inactive
19,COc1ccc(-c2cn(-c3ccc(C)cc3)c(=O)n2CC(=O)Nc2ccc(OC)c(OC)c2)cc1,inactive
20,O=C1N=c2ccccc2=C/C1=C\c1c(O)[nH]c(=S)[nH]c1=O,10 µM (active)
21,COc1ccc(N(C)C(=O)C2CCN(S(=O)(=O)c3cc(Br)cc4c3N(C(C)=O)CC4)CC2)cc1,inactive
22,CCCCN(CC)C(=O)c1ccc2c(c1)OCO2,inactive
23,Cc1ccc(N(Cc2cc(=O)[nH]c3ccccc23)C(=O)CCl)cc1,3.16 µM (active)
24,O=C1CSC2(C(=O)N(Cc3ccccc3)c3ccccc32)N1c1cccc(F)c1 (centres undefined),inactive
25,COc1ccccc1CNC(=O)C(=O)NCC(c1cccs1)S(=O)(=O)c1cccs1 (centres undefined),25.1 µM (active)

row,Structure (SMILES),Potency
1,Cc1ccc(CNC(=O)CCCNC(=O)c2ccc(Cl)cc2)n1C,25.1 µM (active)
2,Cc1ccc(S(=O)(=O)CC(=O)NC(C)c2ccccc2)cc1 (centres undefined),inactive
3,COc1ccc(Cl)cc1NC(=O)CSc1nc(=O)[nH]c2c1CCCC2,inactive
4,COc1ccc(Cl)cc1NC(=O)CCC(=O)c1ccc(C)cc1,inactive
5,Cc1cc(C)c(NC(=O)CN2C(=O)c3cccnc3Oc3ccc(Cl)cc32)c(C)c1,inactive
6,NS(=O)(=O)c1ccc(NC(=O)COc2ccc(S(=O)(=O)NC3CCCCC3)cc2)cc1,inactive
7,COc1ccccc1NC(=O)c1c(Br)cnn1C,inactive
8,COc1ccc(-c2csc3ncnc(N4CCN(S(=O)(=O)c5ccccc5C#N)CC4)c23)cc1,inactive
9,COC(=O)C1=C(O)/C(=C/c2ccc(OCC(=O)Nc3ccccc3)cc2)N=C1C,inactive
10,COc1ccc(NC(=O)CSc2nccn2C2CCCC2)cc1OC,inactive
11,COc1ccc(C2CC(=O)N(Cc3ccccc3C)c3c2c(C)nn3-c2nc(C)cc(C)n2)c(OC)c1 (centres undefined),inactive
12,COc1cc(NS(=O)(=O)c2ccc(NC(=S)NC(=O)c3ccc(Br)cc3)cc2)ncn1,17.8 µM (active)
13,Cc1oc(-c2ccccc2Cl)[n+]([O-])c1C,31.6 µM (active)
14,O=C(NC(=S)NC1CCCCC1)c1ccc(Cl)cc1,inactive
15,CCOC(=O)C1=C(O)/C(=C/c2cc(C)n(-c3ccccc3)c2C)N=C1C,28.2 µM (active)
16,O=C(Nc1ccc(C(=O)OCc2cc(=O)n3nc(C4CC4)sc3n2)cc1)c1ccc(F)cc1,inactive
17,CCCCn1c(N)c(N(CC)C(=O)c2ccc(N(C)S(=O)(=O)c3ccc(C)cc3)cc2)c(=O)[nH]c1=O,inactive
18,CCOC(=O)c1c(S(=O)(=O)NCC(=O)Nc2ccc(Cl)c(C(F)(F)F)c2)c(C)n(C)c1C,inactive
19,O=C(Nc1ccc(S(=O)(=O)Nc2ccccn2)cc1)c1ccccc1,inactive
20,CC(NC(=O)CCc1cn(Cc2ccccc2Cl)c2ccccc12)c1ccccc1 (centres undefined),inactive
21,COc1ccc(NC2CC(=O)N(C)C2=O)cc1 (centres undefined),15.8 µM (active)
22,O=C(NCCCO)C(=O)Nc1c2c(nn1-c1ccc(F)cc1)CSC2,inactive
23,CN1CCN(C(CNC(=O)c2ccccc2F)c2ccc3c(c2)OCO3)CC1 (centres undefined),inactive
24,COc1ccc(S(=O)(=O)Nc2ccc3oc(C)c(C(C)=O)c3c2)cc1,inactive
25,CCc1cc(CNC(=O)CC2C(=O)NCCN2CC2CCCCC2)on1 (centres undefined),inactive

row,Structure (SMILES),Potency
1,CCOc1ccc(C(=O)c2cn(Cc3ccc(F)cc3)c3ccc(F)cc3c2=O)cc1,inactive
2,Cc1ccc(NC(=O)Nc2ccc3oc(C)nc3c2)cc1,inactive
3,CCC(=O)N1CCc2cc(CNS(=O)(=O)c3ccc(Br)s3)ccc21,inactive
4,COc1ccccc1-c1cc(C(F)(F)F)nc(S(=O)(=O)CCCC(=O)Nc2ccc(F)cc2F)n1,inactive
5,Cc1cc(C)n2nc(C(=O)NC(C)(C)C)nc2n1,inactive
6,CSCC(NS(=O)(=O)c1ccc(C)cc1)C(=O)O (centres undefined),inactive
7,COc1cccc(CSc2nc3nc(C)cc(C)n3n2)c1,inactive
8,Cc1cccc2c(=O)cc(CSc3ccccc3NC(=O)C(C)C)[nH]c12,inactive
9,O=C(NC(=S)Nc1cc(C(F)(F)F)ccc1N1CCOCC1)c1ccc(-c2cccc(Cl)c2)o1,inactive
10,Cc1ccc(-n2c(-c3ccc(Cl)cc3)n[nH]c2=S)cc1,inactive
11,COc1ccc(OC)c(CNC(=O)Cn2nc(C)c3c(C)n(-c4ccccc4)nc3c2=O)c1,inactive
12,CCCCN(C(=O)c1nn(C)c(=O)c2ccccc12)c1c(N)n(CCC)c(=O)[nH]c1=O,inactive
13,Cc1ccc(SCC(=O)Nc2ccc3oc(-c4ccccc4C)nc3c2)cc1,inactive
14,COc1ccc(-c2c(C)c3ccc(O)c(CN4CCN(C)CC4)c3oc2=O)cc1OC,inactive
15,CCOc1ccc(Nc2ncnc3scc(-c4ccc(OC)cc4)c23)cc1,inactive
16,CN(C(=O)CSc1nc2ccc(NC(=O)COc3ccccc3)cc2s1)c1ccccc1,inactive
17,CCOc1ccccc1NC(=S)NC(=O)CCc1ccccc1,7.94 µM (active)
18,O=C(NCCc1ccccc1)c1ccc2c(c1)N(Cc1ccccc1)C(=O)c1ccccc1S2(=O)=O,inactive
19,CCc1ccc(NC(=O)NC(C)c2ccc3c(c2)OCO3)cc1 (centres undefined),inactive
20,COc1ccc(C2C(=O)N(C3CCCCCC3)CC(=O)N2CCc2ccc(Cl)cc2)cc1OC (centres undefined),inactive
21,CC(NC(=O)CSc1nc2c(cc1C#N)CN(C)CC2)c1ccccc1 (centres undefined),inactive
22,O=C(CSc1cn(CC(=O)N2CCOCC2)c2ccccc12)Nc1ccccc1,inactive
23,Cn1c(C(=O)N2CCC(C(=O)N3CCN(c4ccccc4)CC3)CC2)cc2sccc21,inactive
24,O=C(c1cn2ccccc2n1)N1CCc2c([nH]c3ccccc23)C1c1ccccn1 (centres undefined),inactive
25,O=c1n(Cc2cccc(C(F)(F)F)c2)c2ccccc2c2nc(-c3ccccc3)nn12,inactive

row,Structure (SMILES),Potency
1,O=C(Nc1ccccc1F)C(c1ccccc1)N1Cc2ccccc2C1=O (centres undefined),inactive
2,COc1ccc(OCCCn2c(C3CC(=O)N(c4ccc(F)cc4)C3)nc3ccccc32)cc1 (centres undefined),inactive
3,Cc1cc(C)n2nc(CNS(=O)(=O)c3c(F)c(F)c(F)c(F)c3F)nc2n1,17.8 µM (active)
4,Cc1ccc(Cl)cc1NC(=O)NC1COc2ccccc2C1 (centres undefined),inactive
5,CCOC(=O)C(NS(=O)(=O)c1ccc(C)cc1)(C(F)(F)F)P(=O)(OCC(C)C)OCC(C)C (centres undefined),22.4 µM (active)
6,COC(=O)c1nc(NC(=O)c2ccc(Cl)cc2)n[nH]1,39.8 µM (active)
7,CCOc1ccccc1NC(=O)Cn1c(=O)n(-c2cccc(C)c2)c(=O)c2c1c1cc(OC)ccc1n2C,inactive
8,Cc1ccc(C)c(NC(CC(=O)c2ccccc2)C(=O)OCC(=O)c2cccs2)c1 (centres undefined),12.6 µM (active)
9,CSc1ccccc1NC(=O)CCS(=O)(=O)c1nc(-c2cccs2)cc(C(F)(F)F)n1,12.6 µM (active)
10,Fc1ccc(CN2CCc3nc(Nc4ccccc4)ncc3C2)cc1F,inactive
11,Cn1cnc([N+](=O)[O-])c1Nc1ccccc1O,inactive
12,Cc1cc(OCC(=O)NCC2(N(C)C)CCCCC2)cc(C)c1Cl,inactive
13,CCCc1[nH]nc2c1C(c1ccc(Br)s1)C(C#N)=C(N)O2 (centres undefined),inactive
14,COc1cc(NS(=O)(=O)c2ccc(NC(=S)NC(=O)c3ccccc3)cc2)nc(OC)n1,20 µM (active)
15,CCc1ccc(NC(=O)CCS(=O)(=O)c2cc3c(cc2Cl)NC(=O)CO3)cc1,inactive
16,Cc1ccc(-c2nc(CS(=O)(=O)CC(=O)NCc3ccc4c(c3)OCO4)c(C)o2)cc1,20 µM (active)
17,O=S(=O)(NCCS(=O)(=O)N1CCN(c2ccccc2)CC1)c1ccc(Cl)cc1,inactive
18,NC(=O)CCN1CCN(S(=O)(=O)/C=C/c2ccccc2)CC1,inactive
19,N#Cc1ccccc1S(=O)(=O)N1CCN(Cc2c(O)ccc3ccccc23)CC1,0.891 µM (active)
20,O=c1cc(CCl)nc2scc(-c3ccccc3)n12,17.8 µM (active)
21,O=C(O)c1ccc2c(c1)N(Cc1ccc(F)cc1)C(=O)c1ccccc1S2=O (centres undefined),inactive
22,O=C(Nc1ccc(Cl)cc1)c1cccc(OC(=S)N2CCOCC2)c1,inactive
23,Cc1ccc(NC(=O)c2cn3c4c(ccc(Cl)c4c2=O)OC(C)C3)cc1C (centres undefined),inactive
24,O=C(N/N=C/c1ccc(Br)o1)c1cncc(Br)c1,inactive

# From PubChem BioAssay AID485364 (National Center for Advancing Translational Sciences (NCATS), 2010)
